# In PubChem BioAssay AID651965 (National Center for Advancing Translational Sciences (NCATS), 2013):
# Hit rate of the full screen: of about 340,000 compounds, about 6,400 (1.9%) were called active. Not shown: some 4% with an inconclusive outcome. The call rests on the fitted dose curve; in most records, active means well fitted falling curve with a large enough effect; inconclusive means small, poorly fitted or top-dose-only effect; inactive means no such curve, though single readings can be large or run the other way. The entries come from a sample that favours actives as a whole. Where a call stands in place of a potency, no number is given.
# Target: ATP-dependent Clp protease proteolytic subunit (Bacillus subtilis (strain 168)) (UniProt P80244)
# Assay: qHTS Assay for Activators of ClpP; further: the source files actives as falling curves though it sought activators and does not explain the sign; nearly all actives have a fitted effect of over 65% in size
# Details: purified B. subtilis ClpP, FRET peptide cleavage, 20 min; series mostly up to 57.5 µM
# Summary of the method: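 Buffer: 100 mM Tris/HCl pH8, 100 mM KCl, 0.05% low protease BSA, 2.5% glycerol, 0.01% Tween-20. ClpP 10 microg/mL final; 20 min RT; delta FRET normalized to ADEP and DMSO controls.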
# Potency means the concentration at half of the fitted maximal effect.
row,Structure (SMILES),Potency
1,O=C(c1ccccc1)N1CCN(c2cc(-c3ccccc3)nc3cc(-c4cccc(Cl)c4)nn23)CC1,inactive
2,Cc1cc(C)cc(OCC(=O)NNC(=O)c2cc3ccccc3oc2=O)c1,inactive
3,COc1ccc(Cn2c(=O)[nH]c3cc(C(=O)N4CCN(C(=O)c5ccco5)CC4)ccc3c2=O)cc1,inactive
4,CCOC(=O)C1=CC[C@@H](c2ccncc2)N(S(=O)(=O)c2ccc(C)cc2)C1,inactive
5,COCC(C)NC(=O)c1ccc(Cl)c(Cl)c1 (configuration not stated),14.1 µM (active)
6,CC(C)(C)c1ccc(OCC(=O)N2CCC(c3nc4ccccc4s3)CC2)cc1,inactive
7,C=CCNC(=O)CSc1nc2sc(C)c(C)c2c(=O)[nH]1,inactive
8,Nc1nc2c(ncn2[C@@H]2O[C@H](CNS(=O)(=O)N3CCc4ccccc4C3)[C@@H](O)[C@H]2O)c(=O)[nH]1,inactive
9,CC1(C(=O)Nc2cccc3c2CCCC3)CCN1C(=O)CCc1ccc(Cl)cc1Cl (configuration not stated),inactive
10,COc1ccccc1-c1sc2ccccc2c1-c1ccc(C(C)=O)cc1,28.2 µM (active)
11,O=C1[C@H]2[C@@H](c3ccc(C(F)(F)F)cc3)N[C@]3(CCCN(Cc4ccc(Cl)cc4)C3=O)[C@H]2C(=O)N1Cc1ccccc1,inactive
12,O=C(c1cncc(Br)c1)N1CCN(c2ccc([N+](=O)[O-])cc2)CC1,28.2 µM (active)
13,CCCC(=O)Nc1ccc(C(=O)N/N=C/c2ccc[nH]2)cc1,inactive
14,COc1ccc(-c2nc(SCC(=O)N3CCOCC3)n[nH]2)cc1,15.8 µM (active)
15,CC(C)c1cc(C(=O)N(C)C2CCCN(Cc3ccccc3F)C2)n(C)n1 (configuration not stated),inactive
16,c1ccc(-c2c[nH]c(-c3ccccc3)c2)cc1,20 µM (active)
17,COc1ccc(-c2cc(C(=O)n3cnc4ccccc43)c3ccccc3n2)cc1,31.6 µM (active)
18,COCCNC(=O)C1(C)CCCN(Cc2cccc(F)c2)C1 (configuration not stated),inactive
19,CS(=O)(=O)/C(C#N)=C/c1cccn1S(=O)(=O)c1ccc([N+](=O)[O-])cc1,inactive
20,CCc1ccc([C@@H]2CC(=O)[C@@H]3CN(S(=O)(=O)c4ccc(C)cc4)[C@H](c4ccc(Cl)cc4)C[C@@H]3N2S(=O)(=O)c2ccc(C)cc2)cc1,inactive
21,Cc1cc(=O)c2ccc(NC(=O)c3ccccc3)cc2[nH]1,inactive
22,COc1cccc(C(=O)Nc2ccc3oc(-c4ccc5ccccc5c4)nc3c2)c1,inactive
23,Cc1nc(N2CCOCC2)nc2c1CCCC2,28.2 µM (active)
24,COc1cc(Cl)c(C)cc1NC(=O)[C@@H]1CCCN1C(=O)c1cccs1,inactive
25,CCN(CC)C(=O)C1=C(C)N(Cc2ccc(C(C)(C)C)cc2)C(=O)C(CC(=O)NCc2cccc3ccccc23)C1 (configuration not stated),inactive
26,NC(=O)C1CCN(C(=O)COc2ccc3c4c(c(=O)oc3c2)CCC4)CC1,inactive

row,Structure (SMILES),Potency
1,Cn1c(NC(=O)c2ccccc2)nc2ccccc21,inactive
2,Nc1ncnc2c1ncn2[C@@H]1O[C@H](CNC(=O)[C@H](N)Cc2cccnc2)[C@@H](O)[C@H]1O,inactive
3,O=C(COC(=O)c1ccccc1)c1ccc2c(c1)OCCO2,inactive
4,CC(C)c1cc(C(N)=O)c(NC(=O)c2cccc(COc3ccc(Br)cc3)c2)s1,25.1 µM (active)
5,O=C(CN1C(=O)c2cccc3cccc(c23)C1=O)N1CCCCC1,14.1 µM (active)
6,Cc1ccc(C2C=C(c3ccc(Cl)cc3)Nc3nc(NC(=O)CCC(=O)O)nn32)cc1 (configuration not stated),6.31 µM (active)
7,Cc1ccc(OCC(=O)Nc2ccc(-c3nnc(-c4ccco4)o3)cc2)cc1,28.2 µM (active)
8,Cc1c(C(=O)OCC(=O)N(CCC#N)c2ccccc2)oc2c1ccc1ccccc12,25.1 µM (active)
9,COCCCn1c(C(=O)NC2CCCCC2)cc2c(=O)n3cccc(C)c3nc21,inactive
10,CSCCC(c1nnnn1Cc1ccccc1)N1CCN(C/C=C/c2ccccc2)CC1 (configuration not stated),inactive
11,O=C(Nc1ccc2oc(-c3ccc4ccccc4c3)nc2c1)c1cccs1,3.55 µM (active)
12,O=C1c2cccc3cccc(c23)N1CN1CCN(c2ccccn2)CC1,inactive
13,Cc1ccc(-c2cnc(C(O)c3cc(Cl)cc(Cl)c3)[nH]2)cc1 (configuration not stated),inactive
14,O=C(Cn1nc(Cc2cccnc2)c2ccccc2c1=O)N1CCN(c2ccccc2F)CC1,inactive
15,CC1(Oc2cccc(F)c2)CCN(Cc2ccccc2OC(F)F)C1 (configuration not stated),inactive
16,COc1ccc(Cl)cc1-n1c(CCC(=O)O)ccc1-c1ccc(C)cc1,inactive
17,N#Cc1c(-c2ccc(F)cc2)nc(-c2ccccc2)[nH]c1=O,inactive
18,O=C(COC(=O)c1cc(S(=O)(=O)N2CCOCC2)ccc1Cl)NCCc1ccccc1,inactive
19,CC(C)CC1C(=O)N(Cc2cn(CC3CCCCC3)nn2)CCS(=O)(=O)N1Cc1ccc(-c2ccc(Cl)cc2)cc1 (configuration not stated),inactive
20,CCCC(=O)Nc1cc(OCC)c(NC(=O)NC2CCCCC2)cc1OCC,inactive
21,CCCSc1nc(NCc2ccco2)c2c3c(sc2n1)COC(C)(CC)C3 (configuration not stated),inactive
22,CN(C)c1ccc(CSc2ccccc2)cc1,12.6 µM (active)
23,CCCCNC(=O)Cn1c(SCc2cccc(Cl)c2)nc2ccncc21,inactive
24,Cc1cccc(CNC(=O)c2sc(=O)n(Cc3ccccc3C)c2C)c1,inactive
25,COc1ccc(-c2cn3c(n2)sc2cc(C(=O)Nc4ccc(F)cc4)ccc23)cc1,inactive
26,COc1cc(OC)c(OC)cc1/C=C1\C=Cc2ccccc21,inactive

row,Structure (SMILES),Potency
1,CCCc1c(-c2ccccc2F)ncn1Cc1ccccc1OC,inactive
2,O=C(Nc1cc(C(F)(F)F)ccc1Cl)c1nc2ccccc2nc1N1CCCCC1,inactive
3,COc1ccccc1/C=C/C(=O)NC(=S)N1CCOCC1,inactive
4,Nc1ncnc2nnsc12,inactive
5,Cc1nnc(SCC(=O)NCCOc2ccc(Cl)cc2)n1-c1ccccc1,inactive
6,CC(C)N=C1CCCC1C(=S)SSC(=S)C1CCCC1=NC(C)C (configuration not stated),inactive
7,COc1ccc(OCC(=O)Nc2nnc(-c3ccco3)s2)cc1,inactive
8,COC(=O)Cn1c(=NC(=O)CSCC(=O)Nc2cc(C)on2)sc2ccccc21,inactive
9,Brc1cccc[n+]1Cc1cccc(C[n+]2ccccc2Br)c1,inactive
10,CC(c1ccco1)N(C(=O)COc1ccccc1[N+](=O)[O-])c1ccccn1 (configuration not stated),15.8 µM (active)
11,Cc1cccc(N(CC(=O)Nc2ccc(-c3nc4ccc(C)cc4s3)cc2)S(C)(=O)=O)c1,15.8 µM (active)
12,OC(Cc1ccc2ccccc2n1)c1ccc(Cl)c(Cl)c1 (configuration not stated),inactive
13,CCOC(=O)c1c(NC(=O)COc2cc(C)ccc2C(C)C)sc(C)c1C,inactive
14,Cc1ccc2oc(=O)ccc2c1,inactive
15,O=C(NCC(F)(F)F)c1ccc(S(=O)(=O)NCCc2ccc3c(c2)OCCO3)cc1,inactive
16,O=C(NCc1ccco1)c1cnn2c(C(F)(F)F)cc(-c3ccco3)nc12,inactive
17,O=C(c1ccc(C(F)(F)F)cc1)N1CCC(=O)N([C@H](COCc2ccccc2)Cc2ccccc2)CC1,inactive
18,COC(=O)c1ccc(Sc2ccc(F)cc2)c(N)c1,28.2 µM (active)
19,CC(C)(C)c1nc2ccccc2c(=O)n1N1C(=O)c2ccccc2C1=O,inactive
20,CN1CCc2c(sc3c2c(NCc2ccco2)nc2nnnn23)C1,17.8 µM (active)
21,COCCNc1nc(-c2ccccc2)nc2c1oc1ccccc12,inactive
22,COc1cccc(CNc2nc(NCc3cccs3)nc3ccsc23)c1,inactive
23,O=C(NCc1ccc(Cl)cc1)c1cc(=O)nc2sc(-c3ccccc3)nn12,inactive
24,CC(=O)c1ccc(S(=O)(=O)N2CCN(c3nc4c(C)c(C)ccc4cc3C#N)CC2)cc1,inactive
25,c1ccc(-c2ccnc3nc(-n4cccc4)nn23)cc1,1.78 µM (active)
26,CCOc1ccc(CCN2C(=O)C(=O)N([C@@H](Cc3ccc(O)cc3)CN3CCC[C@H]3CN3C(=O)C(=O)NC[C@@H]3CC(C)C)C[C@@H]2Cc2ccccc2)cc1,inactive

row,Structure (SMILES),Potency
1,CCOc1ccc(NC(=O)c2c(NC(=O)Cc3ccccc3)sc3c2CCCCC3)cc1,inactive
2,O=C(CSC1=Nc2ccccc2C2=NC(CC(=O)NCc3ccco3)C(=O)N12)NCc1ccco1 (configuration not stated),inactive
3,CCN(CC)CCNC(=O)CCCCCn1c(=O)[nH]c2cc(C(=O)OC)ccc2c1=O,28.2 µM (active)
4,CC1(C(=O)NCc2ccco2)Cc2c(-c3ccc4c(c3)OCO4)ccnc2O1 (configuration not stated),inactive
5,Cc1ccc(-c2nc3ccc(Br)cn3c2Cc2ccccc2C(F)(F)F)cc1,inactive
6,COc1cccc(-c2nc3nc(C)cc(C)n3c2NC2CCCCC2)c1,inactive
7,COc1ccc(Cl)cc1NC(=O)NCC1CCN(Cc2ccccc2F)CC1,inactive
8,C=CCOc1ccccc1CNn1c(C)n[nH]c1=S,inactive
9,COc1ccccc1-c1sc2ccccc2c1C#CC1(O)CCCCC1,inactive
10,O=C(Nc1ccc2c(c1)OCCO2)C1CCCC1,inactive
11,CCN(CC)CCCNC(=O)CCn1nc(-c2ccc(Cl)cc2)ccc1=O,inactive
12,C[C@@H]1CC2=C(C(=O)OC(C)(C)O2)[C@@H](C2CC2)O1,inactive
13,Cc1ccc(NC(=O)Nc2nnc(-c3ccncc3)s2)cc1,inactive
14,O=C(OCc1ccccc1)N1CCC2CC1c1ccc(-c3ccc4c(c3)OCO4)cc12 (configuration not stated),inactive
15,COc1ccccc1NC(=O)CN1CCN(S(=O)(=O)c2ccc(Br)cc2)CC1,inactive
16,COc1ccc(CCNC(=O)c2ccc3c(c2)sc2nc(-c4ccc(C)cc4)cn23)cc1OC,3.16 µM (active)
17,c1cc(-c2ccc3[nH]ccc3c2)n2ccnc2c1,inactive
18,C=Cc1ccc(C(=O)N2CCCC(CCC(=O)N3CCN(c4ccccn4)CC3)C2)cc1 (configuration not stated),inactive
19,C/C=C/NNC(=O)Cc1ccc(OC)cc1,inactive
20,CCCOc1ccc(F)cc1-c1cc(C(=O)Nc2ccc(F)c(Cl)c2)[nH]n1,inactive
21,COc1ccc(Cl)cc1NC(=O)CNc1ccccc1F,inactive
22,COc1cccc(NC(=S)NCc2ccccn2)c1,inactive
23,COc1ccc(C(=O)Nc2nc(-c3ccc(S(=O)(=O)N4CCOCC4)cc3)cs2)cc1,inactive
24,COc1cccc(C(O)c2ncc(-c3ccc4ccccc4c3)[nH]2)c1 (configuration not stated),inactive
